Screening results as filed in PubChem.
CRFBP-R2 block: CRF-BP/CRF-R2 complex antagonism; HEK293 CRF-R2/CRF-BP, CRF-induced calcium fluorescence; inhibition, % at 11.8 µM; 350,000 compounds, 0.59% hits; AID 588475;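 active = inhibition of the ligand-induced calcium signal above about 50% at the single tested concentration, limit read from the data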
Cardiac RTF inh: cardiac RTF calcium desensitization; 340,000 compounds, 0.12% hits; AID 493244; P19429+P45379; IANBD-labeled cardiac RTF, Ca2+ fluorescence; inhibition, % at 7.15 µM;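 active = inhibition above the mean inhibition of all tested compounds plus 3 SD, cut at about 17% in these data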;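 note: assay run at fixed EC70 calcium of 1.6 mM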
CRFBP-R2 agonist: agonists of human CRF-binding protein/CRF-R2 receptor complex. HEK293 CRF-R2/CRF-BP, calcium dye fluorescence (FLIPR); percent of saturating CRF peptide response. activation, % at 13.2 µM. 350,000 compounds, 0.46% hits. AID 588473;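 active = activation of at least 50%, plus an integration ratio under a set limit after plate pattern correction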;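 note: plate controls were neutral control wells without compound for no effect and CRF at EC100 for full effect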
Myeloid diff 2: promotes myeloid progenitor differentiation | ER-HoxA9 myeloid progenitors, lysozyme-GFP differentiation, flow cytometry | calls only at 10 µM | 360,000 compounds, 1% hits | AID 624256;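 active = normalized GFP-positive differentiation at or above the plate's own cutoff, the solvent-only control mean plus 3 SD; inconclusive = no clear call, values can overlap the other calls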;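 note: cells exposed to compound for four days before flow analysis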
cardiac RTF act: cardiac RTF calcium sensitization; P19429+P45379; IANBD-labeled TnC RTF fluorescence at EC20 calcium; 0% EC20 calcium, 100% full calcium; activation, % at 7.2 µM; 340,000 compounds, 0.24% hits;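 active = activation above the mean over all tested compounds plus 3 SD, cut at about 30% in these data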;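 note: rise in fluorescence read as greater calcium sensitivity of cardiac thin filaments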
* = called active by the depositor; ! = repeats disagree. A selection: hits, their analogues and other compounds. The true share with any hit is near 2.2%.

O=C(NCc1ccc2c(c1)OCO2)C1CCCN(S(=O)(=O)c2cccc3cccnc23)C1 (stereo not drawn) was read as CRFBP-R2 block -1.5, Cardiac RTF inh -6.6, CRFBP-R2 agonist -3.7, Myeloid diff 2 active and cardiac RTF act 0.2.
For c1ccc2cc(CCO[C@H]3CCCCO3)ncc2c1 the results were CRFBP-R2 block 2.2, Cardiac RTF inh -8.0, CRFBP-R2 agonist -1.2, Myeloid diff 2 inactive and cardiac RTF act -4.0.
Cc1cccc(NC(=O)c2cc(NC(=O)C3CCCCC3C(=O)O)ccc2Cl)n1 (stereo not drawn) was read as CRFBP-R2 block 4.3, Cardiac RTF inh -2.0, CRFBP-R2 agonist 1.6, Myeloid diff 2 inactive and cardiac RTF act -2.9.
`CCC(C)Nc1nc(OCC(F)(F)F)nc(OCC(F)(F)F)n1` (stereo not drawn) gave CRFBP-R2 block -32.3, Cardiac RTF inh -2.0, CRFBP-R2 agonist -0.6, Myeloid diff 2 inactive and cardiac RTF act 2.1.
`O=C1c2cccc3cccc(c23)C(=O)N1c1ccc(O)cc1` gave CRFBP-R2 block 1.4, Cardiac RTF inh -4.2, CRFBP-R2 agonist -1.0, Myeloid diff 2 inactive and cardiac RTF act 7.6.
`CC1CC1c1ccc(/C=C(\C#N)C(=O)Nc2ccc(Cl)cc2)o1` (stereo not drawn) gave CRFBP-R2 block -16.2, Cardiac RTF inh 0.6, CRFBP-R2 agonist 9.8, Myeloid diff 2 inactive and cardiac RTF act 11.9.
Screening Cn1c(CCNC(=O)c2ccccc2F)nnc1SCC(=O)Nc1nncs1 returned CRFBP-R2 block -11.2, Cardiac RTF inh -25.6, CRFBP-R2 agonist -0.1, Myeloid diff 2 inactive and cardiac RTF act -5.3.
Screening Cc1noc(C)c1COC(=O)[C@H](C)NS(=O)(=O)c1ccc(Cl)c(Cl)c1 returned CRFBP-R2 block 10.2, Cardiac RTF inh 1.5, CRFBP-R2 agonist -2.2, Myeloid diff 2 inactive and cardiac RTF act -3.2.
Cc1[nH]c(C)c(S(=O)(=O)NCCc2ccccc2)c1C(=O)N1CCCCC1 was read as CRFBP-R2 block 70.4*, Cardiac RTF inh -7.0, CRFBP-R2 agonist 0.5, Myeloid diff 2 inactive and cardiac RTF act -0.3.
CCc1ccc(-c2cc(C)no2)cc1S(=O)(=O)Nc1cc(C)on1 was read as CRFBP-R2 block 12.8, Cardiac RTF inh -0.3, CRFBP-R2 agonist 0.4, Myeloid diff 2 inactive and cardiac RTF act 1.1.
`O=C(CSc1ccc2ccccc2c1)Nn1cnnc1` gave CRFBP-R2 block 6.9, Cardiac RTF inh -1.5, CRFBP-R2 agonist 0.7, Myeloid diff 2 inactive and cardiac RTF act 1.1.
For C(=N\Nc1nc(-c2cccnc2)nc2ccccc12)/c1ccccc1 the results were CRFBP-R2 block -1.6, CRFBP-R2 agonist -0.6 and Myeloid diff 2 inactive.
Screening CN(CCc1ccccn1)Cc1ccc(Cl)cc1Cl returned CRFBP-R2 block -6.8, Cardiac RTF inh -15.1, CRFBP-R2 agonist -1.3, Myeloid diff 2 active and cardiac RTF act -0.8.
`COc1cccc(/C=N/NC(=O)c2ccc(-n3cnnn3)cc2)c1` gave CRFBP-R2 block 8.7, Cardiac RTF inh -25.0, CRFBP-R2 agonist -0.3, Myeloid diff 2 inactive and cardiac RTF act 0.4.
`Cc1nc(N)nc(N)c1Oc1ccc(Cl)cc1` gave CRFBP-R2 block -16.9, Cardiac RTF inh 7.9, CRFBP-R2 agonist 1.0, Myeloid diff 2 active and cardiac RTF act -2.2.
Screening O=C(CSc1cccc2cccc(Cl)c12)NCc1cccs1 returned CRFBP-R2 block -21.1, Cardiac RTF inh -2.0, CRFBP-R2 agonist -0.5, Myeloid diff 2 inactive and cardiac RTF act 0.8.
For O=C(Cc1ccccc1[N+](=O)[O-])NCCC1=CCCCC1 the results were CRFBP-R2 block -7.3, Cardiac RTF inh 11.0, CRFBP-R2 agonist -5.0, Myeloid diff 2 active and cardiac RTF act -2.4.
Screening COc1cccc(-n2nc(C#N)c(Cl)cc2=O)c1 returned CRFBP-R2 block 74.0*, Cardiac RTF inh -8.5, CRFBP-R2 agonist -3.1 and cardiac RTF act 6.8.
For O=C(N/N=C/c1ccc(-n2ccnc2)cc1)c1cccs1 the results were CRFBP-R2 block -0.2, Cardiac RTF inh 3.1, CRFBP-R2 agonist 1.9, Myeloid diff 2 inactive and cardiac RTF act -7.5.
`Cc1ccc(C(=O)NCCNC(=O)CN2CCOCC2)cc1` gave CRFBP-R2 block 4.0, Cardiac RTF inh -3.5, CRFBP-R2 agonist -0.8, Myeloid diff 2 inactive and cardiac RTF act 2.5.
`N/C(=N\OC(=O)CCC(=O)O)c1ncc(C(F)(F)F)cc1Cl` gave CRFBP-R2 block -12.4, Cardiac RTF inh 3.8, CRFBP-R2 agonist 1.0, Myeloid diff 2 active and cardiac RTF act 2.4.
For CCOC(=O)Nc1ccc(C)cc1NC(=O)OCC the results were CRFBP-R2 block -10.5, Cardiac RTF inh -1.7, CRFBP-R2 agonist -1.3, Myeloid diff 2 inactive and cardiac RTF act -2.4.
`Cc1ccc(Cl)cc1NC1=NC(=S)N(C(C)C)C12CCCCC2` gave CRFBP-R2 block -7.3, Cardiac RTF inh 1.7, CRFBP-R2 agonist -0.9, Myeloid diff 2 inactive and cardiac RTF act 4.5.
Screening CC(C)OC(=O)c1ccccc1C(=O)c1ccc(N)c([N+](=O)[O-])c1 returned CRFBP-R2 block 56.4*, Cardiac RTF inh 1.0, CRFBP-R2 agonist 1.7, Myeloid diff 2 inactive and cardiac RTF act 4.3.
`CCCc1ccc(C(C)NC(=S)NCc2ccc(F)cc2)cc1` (stereo not drawn) gave CRFBP-R2 block -66.5, Cardiac RTF inh -0.3, CRFBP-R2 agonist 53.3*, Myeloid diff 2 inconclusive and cardiac RTF act -4.0.
CO/N=C/C(C#N)c1ncc(C(F)(F)F)cc1Cl (stereo not drawn) was read as CRFBP-R2 block 76.8*, Cardiac RTF inh -10.4, CRFBP-R2 agonist 49.2, Myeloid diff 2 inactive and cardiac RTF act -4.3.
`O=C(N/N=C/c1c(O)ccc2ccccc12)c1ccc(Br)o1` gave CRFBP-R2 block -50.3, Cardiac RTF inh -0.9, CRFBP-R2 agonist 101.2*, Myeloid diff 2 inconclusive and cardiac RTF act -0.7.
For CCN(CC)C1=CC2=CC(=C(C#N)C#N)CCC2CC1 (stereo not drawn) the results were CRFBP-R2 block inactive, Cardiac RTF inh inactive, CRFBP-R2 agonist 533.1, Myeloid diff 2 active and cardiac RTF act active.
`COCC(=O)Nc1ncc(S(=O)(=O)c2ccc([N+](=O)[O-])cc2)s1` gave CRFBP-R2 block 10.2, Cardiac RTF inh -12.6, CRFBP-R2 agonist -1.2 and cardiac RTF act 0.6.
`COCCN1C(=O)COc2ccccc2C1C(=O)Nc1ccc2c(c1)OCCO2` (stereo not drawn) gave Myeloid diff 2 inactive.
Screening O=C(C1CC=CCC1)N1CCN(C(=O)C2CC=CCC2)CC1 (stereo not drawn) returned CRFBP-R2 block -10.8, Cardiac RTF inh -7.0, CRFBP-R2 agonist 0.4, Myeloid diff 2 inactive and cardiac RTF act 1.6.
Cc1ccc(N2C(=O)c3cccc4c(N5CCN(C)CC5)ccc(c34)C2=O)c2cccnc12 was read as CRFBP-R2 block -72.6 and CRFBP-R2 agonist 89.3*.
